# Data published in PubChem BioAssay.
# Activity calls are given as the source filed them.
# Assays:
# [1] = tested on: Human papillomavirus type 1a protein E7 (residues 44-93); assay: small molecules binding HPV E7 44-93 – biochemical, small-molecule microarray, residues 44-93, 635 nm fluorescence, primary screen (AID 1108); conditions: fluorescence 635 nm, higher = more signal;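 note: E7 fragment applied at 1 µg/mL in TBST for 1 h at 4 C; score combines spot fluorescence with its signal to noise ratio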
# [2] = hepatitis C replication reporter changes, two-sided – Huh7 cells, luciferase reporter, HCV replication inhibitor project, primary screen (AID 1109); conditions: Huh7 HCV replicon luciferase reporter, 48 h; higher = more signal;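 note: huh7 hepatoma cells harbouring a luciferase neomycin HCV replicon reporter; luciferase luminescence as measure of HCV replicon replication; test concentration not given here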
# [3] = biological target: Left-right determination factor 2 (Homo sapiens) (UniProt O00292); assay: small molecules binding LEFTY2 protein – biochemical, small-molecule microarray, 635 nm fluorescence scan, primary screen (AID 1110); conditions: higher = more signal
# Sequence of Left-right determination factor 2 (Homo sapiens) (O00292 whole entry, looked up): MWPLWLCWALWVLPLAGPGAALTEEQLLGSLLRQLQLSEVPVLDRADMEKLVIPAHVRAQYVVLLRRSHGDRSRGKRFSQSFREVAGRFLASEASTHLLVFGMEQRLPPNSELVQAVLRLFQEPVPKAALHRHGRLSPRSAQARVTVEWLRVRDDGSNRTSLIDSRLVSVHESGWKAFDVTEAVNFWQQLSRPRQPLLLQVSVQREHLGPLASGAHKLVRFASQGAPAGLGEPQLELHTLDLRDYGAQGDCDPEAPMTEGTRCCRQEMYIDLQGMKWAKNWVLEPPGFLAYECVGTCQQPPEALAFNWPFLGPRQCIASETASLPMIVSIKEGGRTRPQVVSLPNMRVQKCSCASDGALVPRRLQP
# [4] = biological target: Calmodulin-1 (Homo sapiens) (UniProt P0DP23); assay: small molecules binding calmodulin-1 with EGTA – biochemical, small-molecule microarray, Cy5-labelled CALM1, profiling panel (AID 1111); conditions: Cy5-CALM1 binding fluorescence, higher = more signal;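 note: labelled calmodulin applied in Tris saline Tween buffer holding calcium plus EGTA and DTT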
# [5] = biological target: Calmodulin-1 (Homo sapiens) (UniProt P0DP23); assay: small molecules binding Ca-loaded calmodulin-1 – biochemical, small-molecule microarray, Cy5-labelled CALM1, plus calcium, artefact control for SMM control-protein annotation, profiling panel (AID 1112); conditions: Cy5-CALM1 binding fluorescence, higher = more signal;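 note: score merges spot fluorescence with signal to noise from triplicate slides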
# [6] = probe aWnt5a binding to arrayed compounds – biochemical, biotinylated probe, 635/667 nm fluorescence, primary screen (AID 1113); conditions: small-molecule microarray, higher = more signal;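 note: score merges 667 nm fluorescence intensity with signal-to-noise per printed feature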
# [7] = probe aShh binding to arrayed compounds – biochemical, biotinylated probe, 635/667 nm fluorescence, primary screen (AID 1114); conditions: small-molecule microarray, higher = more signal;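 note: probe is biotin-labelled aShh protein from a stem cell growth factor screen; measures binding of labelled protein to compounds printed on the slide; score merges feature fluorescence at 667 nm with signal-to-noise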
# [8] = probe aNog binding to arrayed compounds – biochemical, biotinylated probe, 635/667 nm fluorescence, primary screen (AID 1115); conditions: small-molecule microarray, higher = more signal;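 note: probe is biotinylated aNog protein used at 0.15 µg/mL for 1 h at 4 C; z-score combines 667 nm fluorescence of each spot with its signal to noise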
# [9] = biological target: Torsin-1A-interacting protein 1 (Homo sapiens) (UniProt Q5JTV8); assay: compound microarray binding of lysate hLAP1 – cell lysate, small-molecule microarray, COS7 lysate, 635/667 nm fluorescence, primary screen (AID 1116); conditions: 635 nm fluorescence, higher = more signal
# Sequence of Torsin-1A-interacting protein 1 (Homo sapiens) (Q5JTV8 whole entry, looked up): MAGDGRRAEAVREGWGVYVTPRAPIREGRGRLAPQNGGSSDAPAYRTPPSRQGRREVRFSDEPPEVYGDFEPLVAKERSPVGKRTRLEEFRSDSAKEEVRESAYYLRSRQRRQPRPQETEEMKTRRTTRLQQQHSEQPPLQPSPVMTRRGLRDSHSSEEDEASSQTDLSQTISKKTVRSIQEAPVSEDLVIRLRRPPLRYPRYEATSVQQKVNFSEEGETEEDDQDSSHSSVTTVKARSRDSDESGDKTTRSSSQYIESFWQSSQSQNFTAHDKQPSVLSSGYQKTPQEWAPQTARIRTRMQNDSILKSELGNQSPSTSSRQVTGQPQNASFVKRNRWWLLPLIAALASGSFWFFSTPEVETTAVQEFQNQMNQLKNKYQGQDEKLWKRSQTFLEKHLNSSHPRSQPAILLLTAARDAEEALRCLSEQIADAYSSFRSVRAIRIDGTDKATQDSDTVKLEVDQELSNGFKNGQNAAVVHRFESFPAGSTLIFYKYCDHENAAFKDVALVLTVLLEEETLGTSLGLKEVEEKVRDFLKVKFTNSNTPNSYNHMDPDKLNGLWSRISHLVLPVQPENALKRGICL
# [10] = biological target: Alpha-bungarotoxin (Bungarus multicinctus) (UniProt P60615); assay: compounds binding labelled alpha-BTX control protein – biochemical, small-molecule microarray, Alexa647 label, 635/667 nm fluorescence, artefact control for SMM control protein annotation, profiling panel (AID 1117); conditions: alpha-BTX-A647 binding fluorescence, higher = more signal
# Sequence of Alpha-bungarotoxin (Bungarus multicinctus) (P60615 whole entry, looked up): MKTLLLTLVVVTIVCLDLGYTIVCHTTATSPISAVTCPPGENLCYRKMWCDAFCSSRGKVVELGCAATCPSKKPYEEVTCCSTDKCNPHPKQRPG
# Albumin (Bos taurus) = Albumin (Bos taurus) (UniProt P02769); assay: compounds binding labelled BSA control protein – biochemical, small-molecule microarray, Alexa647 label, 635/667 nm fluorescence, artefact control for SMM control protein annotation, profiling panel (AID 1118); conditions: BSA-A647 binding, fluorescence 635 nm, higher = more signal;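 note: score merges 667 nm emission intensity and signal-to-noise per printed compound spot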
# Sequence of Albumin (Bos taurus) (P02769 whole entry, looked up): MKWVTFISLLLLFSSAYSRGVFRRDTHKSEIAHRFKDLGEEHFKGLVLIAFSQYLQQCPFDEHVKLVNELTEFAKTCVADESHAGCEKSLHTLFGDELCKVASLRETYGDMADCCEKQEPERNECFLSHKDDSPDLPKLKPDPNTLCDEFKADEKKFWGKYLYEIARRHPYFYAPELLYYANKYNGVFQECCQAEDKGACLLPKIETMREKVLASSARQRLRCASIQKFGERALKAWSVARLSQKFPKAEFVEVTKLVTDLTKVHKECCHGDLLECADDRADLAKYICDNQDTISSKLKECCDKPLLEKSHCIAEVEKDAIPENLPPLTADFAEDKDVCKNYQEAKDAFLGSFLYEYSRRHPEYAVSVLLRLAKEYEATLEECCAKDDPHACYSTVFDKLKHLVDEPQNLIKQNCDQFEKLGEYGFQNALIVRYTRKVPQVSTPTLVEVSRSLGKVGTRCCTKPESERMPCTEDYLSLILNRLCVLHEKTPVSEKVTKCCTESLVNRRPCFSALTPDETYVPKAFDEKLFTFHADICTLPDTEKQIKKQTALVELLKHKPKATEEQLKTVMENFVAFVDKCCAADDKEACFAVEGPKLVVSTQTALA
# [11] = probe aXIP binding to arrayed compounds – biochemical, NeuroSMM set, 635/667 nm fluorescence, primary screen (AID 1119); conditions: small-molecule microarray, higher = more signal, called active from +8 up or from −8 down;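 note: probe is the protein aXip251-270 applied at 1 µg/mL to compound-printed slides; binding of probe to printed compounds measured as 667 nm fluorescence plus signal to noise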
# [12] = probe aNOTCH3 binding on compound microarray – biochemical, small-molecule microarray, 635/667 nm fluorescence, primary screen (AID 1120); conditions: higher = more signal;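 note: probe is a biotin-tagged antibody raised against NOTCH3 rather than NOTCH3 protein; score merges spot fluorescence near 667 nm with spot signal to noise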
# [13] = probe aNOTCH2 binding on compound microarray – biochemical, small-molecule microarray, 635/667 nm fluorescence, primary screen (AID 1121); conditions: higher = more signal;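 note: score merges feature fluorescence read at 667 nm with its signal to noise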
# [14] = biological target: Carbonic anhydrase 2 (Homo sapiens) (UniProt P00918); assay: compounds binding carbonic anhydrase 2 – biochemical, small-molecule microarray, Alexa647-labelled CAII, profiling panel (AID 1122); conditions: CAII-A647 binding fluorescence, higher = more signal
# [15] = COS7 lysate on small-molecule microarray, probe aHis, 635 nm (AID 1123); conditions: COS7 cell lysate, fluorescence, higher = more signal;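 note: z-score combines 667nm fluorescence intensity with signal-to-noise per printed compound spot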
# [16] = probe aLAP1 signal on lysate-treated microarray – cell lysate, small-molecule microarray, COS7 lysate, primary screen (AID 1124); conditions: probe aLAP1, fluorescence, higher = more signal;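 note: lysate comes from COS7 cells expressing LAP1 and is applied at 0.3 µg/mL; score merges spot fluorescence near 667 nm with signal-to-noise over triplicate slides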
# Sam68 (KHDRBS1) = assay: compounds binding KHDRBS1 protein – biochemical, small-molecule microarray, 635 nm fluorescence, primary screen (AID 1125); conditions: higher = more signal;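 note: score merges 667 nm channel intensity with signal to noise over triplicate slides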
# [17] = tested on: Chordin-like protein 2 (CHRDL2); assay: compounds binding chordin-like 2 – biochemical, small-molecule microarray, 635 nm fluorescence, primary screen (AID 1126); conditions: fluorescence 635 nm, higher = more signal;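 note: printed compound slides probed with Chrdl2 protein at 4 µg/mL for 1 h at 4 C; score merges 667 nm emission intensity with signal to noise over three replicate slides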
# [18] = biological target: Concanavalin-A (Canavalia ensiformis) (UniProt P02866); assay: compounds binding concanavalin A lectin – biochemical, small-molecule microarray, Alexa647 label, 635 nm, artefact control for SMM control protein annotation, primary screen (AID 1127); conditions: ConA-A647 binding fluorescence, higher = more signal;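 note: z combines 667 nm emission intensity with signal-to-noise across three replicate slides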
# Sequence of Concanavalin-A (Canavalia ensiformis) (P02866 whole entry, looked up): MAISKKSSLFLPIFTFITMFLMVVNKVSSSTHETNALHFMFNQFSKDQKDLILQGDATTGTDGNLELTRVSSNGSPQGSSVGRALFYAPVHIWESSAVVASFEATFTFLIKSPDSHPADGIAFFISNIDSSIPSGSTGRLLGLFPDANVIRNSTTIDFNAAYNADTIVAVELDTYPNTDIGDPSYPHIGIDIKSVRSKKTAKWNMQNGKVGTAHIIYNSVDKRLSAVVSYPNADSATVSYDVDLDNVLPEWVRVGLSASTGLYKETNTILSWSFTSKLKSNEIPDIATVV
SMILES,composite z-score [1],z-score [2],composite z-score [3],composite z-score [4],composite z-score [5],composite z-score [6],composite z-score [7],composite z-score [8],composite z-score [9],composite z-score [10],composite z-score (Albumin (Bos taurus)),composite Z-score [11],composite z-score [12],composite z-score [13],composite z-score [14],composite z-score [15],composite z-score [16],composite z-score (Sam68 (KHDRBS1)),composite z-score [17],composite z-score [18]
C=C(COC)/C(=C/C[C@H](OC(=O)c1ccncc1)c1ccccc1OCCO)c1cnc2ccccc2c1,1.4,-2.29,0.76,-0.158,-0.857,-0.0405,-0.0626,0.0481,0.0493,1.04,0.609,0.431 (inactive),0.0964,-0.102,0.881,2.07,0.118,1.29,0.951,1.03
C=C(C)c1cc2c(c(CCCCCC)n1)[Si](C(C)C)(C(C)C)OC2,-1.01,-0.35,-1.08,-0.689,0.603,-0.145,-0.123,-0.295,-1.07,-0.676,-0.923,-0.335 (inactive),-0.296,-0.146,-0.484,-0.369,-0.603,-0.631,-1.41,-0.277
CCCCCCc1nc(-c2cc(C)c(OC)c(C)c2)c(C)c2c1[Si](C(C)C)(C(C)C)OC2,-0.226,0.791,-0.0571,-0.357,0.34,-0.0445,0.184,0.116,-0.116,-0.0116,-0.58,0.792 (inactive),-0.165,-0.209,-0.146,0.0188,-0.373,-0.611,0.574,-0.112
CCOC(=O)C1=C[C@@H](c2ccccc2)N(S(=O)(=O)c2ccc(C)cc2)[C@H]1c1ccccc1Cl,1.32,-1.55,0.553,1.06,-0.651,-0.0161,0.0121,-0.0784,0.731,1.04,0.729,0.0277 (inactive),0.112,0.23,0.389,1.66,0.772,1.26,0.359,0.752
[N-]=[N+]=NCc1ccccc1C[C@@]1(C(=O)N2CCOCC2)N=C(c2ccc(OCCCO)cc2)O[C@@H]1c1ccccc1,1.45,-3.27,0.285,1.83,0.997,0.0597,0.412,-0.549,2.09,0.916,0.851,0.879 (inactive),0.056,0.0012,0.617,2.92,0.491,1.11,-0.577,1.08
CC1CC/C=C\[C@H]2OC34C=CCN(c5ccc(Cl)cc5)C(=O)[C@H]3N(CCCCCO)C(=O)[C@]4(C)C2C(=O)O1 (stereo not given in full),-0.826,0.315,-2.19,-0.471,0.432,-0.247,-0.0626,-0.163,-0.614,-1.16,-1.08,-0.0503 (inactive),-0.288,-0.117,-0.482,-0.779,-0.3,-0.682,-1.67,-1.03
C=CCC(OC(C)=O)[C@@H]1[C@@H](N(Cc2ccc(-c3cccc(C(F)(F)F)c3)o2)C(=O)c2ccc(-c3ccccc3)cc2)c2cc(OCCCO)ccc2N1C(=O)c1ccc2ccccc2n1 (stereo not given in full),-0.252,0.177,-0.122,-0.227,0.623,0.0437,0.112,-0.139,-0.2,-0.386,-0.267,-0.219 (inactive),-0.0077,0.357,-0.232,0.266,-0.154,-0.734,0.198,-0.458
COCCOC(=O)N1C(=O)[C@@]2(c3cc(C#CC4=CCCCC4)ccc31)[C@H](C(N)=O)[C@H]1C(=O)O[C@H](c3ccccc3)[C@H](c3ccccc3)N1[C@@H]2c1ccccc1OCCO,0.22,-3.15,0.423,0.994,-0.121,0.0839,0.173,0.0157,1.25,1.69,-0.24,-0.0254 (inactive),-0.0057,-0.114,0.652,1.59,0.806,1.31,0.588,1.11
CCCCO[C@H]1C[C@H]2C(I)=C[C@@H]1C(=O)[C@]21CO1,-0.977,-2.7,0.312,-0.331,-0.502,-0.0735,-0.0866,0.0327,-0.243,-0.0708,-0.369,-0.014 (inactive),-0.0311,-0.25,-0.302,-0.196,-0.287,-0.414,0.377,0.267
C=CCC(OC(C)=O)[C@@H]1[C@@H](N(Cc2cccc3ccccc23)C(=O)Cc2ccc(F)cc2)c2cc(OCCCO)ccc2N1C(=O)c1ccc2ccccc2n1 (stereo not given in full),-0.829,-0.562,0.226,0.304,0.398,-0.18,-0.123,-0.432,0.0149,0.411,-0.0728,-0.486 (inactive),-0.0125,0.0156,0.409,0.0549,0.398,-0.301,0.192,0.483
COC(=O)C(CC#Cc1ccc2c(c1)[C@]1(C(=O)N2)[C@H](c2ccccc2OCCO)N2[C@H](c3ccccc3)[C@H](c3ccccc3)OC(=O)[C@H]2[C@@H]1C(=O)NC[C@H](O)c1ccccc1)C(=O)OC,1.39,-2.08,0.261,0.0614,-0.316,0.285,2.44,0.108,2.19,0.971,0.42,0.231 (inactive),-0.19,0.0537,0.544,1.83,0.445,0.947,0.285,1.12
